# Bioassay records (PubChem)
# An excerpt weighted towards active compounds, which were near 17% of everything screened.
# HT1080 IDH1KD tx: qHTS for induction of synthetic lethality in tumor cells producing 2HG: qHTS for the HT-1080-IDH1KD cell line | 360,000 tested, 2% active | HT-1080 IDH1 knockdown viability, ATP luminescence, 48 h | Potency, µM (top dose mostly 46.1 µM), without a hit: top-dose activity, negative = toxicity, actives largely listed as cytotoxic;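 also: 0% = DMSO wells and -100% = cell-free medium wells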
#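 Viability of IDH1-knockdown HT-1080 fibrosarcoma cells was assessed by CellTiter-Glo after 48 h at 37 °C with titrated compound; concentration-effect curves were classified by fit quality and response size.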
# DT40 TDP1 no CPT: qHTS for Inhibitors of human tyrosyl-DNA phosphodiesterase 1 (TDP1): qHTS in cells in absence of CPT; DT40 Tdp1-/- hTDP1 cells, no CPT, ATP luminescence, 48 h; Potency, µM (titrated, usually from 46.2 µM), for the others: at the top dose activity change, negative = growth inhibition, usual class: inhibitors; 420,000 tested, 15% active; AID 686978, 2013; also: % is scaled to controls: 0 for no effect and ±100 for the full control effect; nearly all actives have a fitted effect of over 55% in size
#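 DT40 Tdp1-/-;hTDP1 cells, no CPT (DMSO vehicle only), 400 cells/well; compounds pin-transferred; ≥48 hr, 37 °C; CellTiter-Glo 30 min RT dark, luminescence read.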
# TDP1 cell CPT: qHTS for Inhibitors of human tyrosyl-DNA phosphodiesterase 1 (TDP1): qHTS in cells in presence of CPT. chicken DT40 Tdp1-/-;hTDP1 cells + 20 nM CPT, ATP luminescence, 48 h. 420,000 tested, 12% active. AID 686979, 2013. Potency, µM (titrated, usually from 46.2 µM), inactives show at the highest dose activity change, negative = growth inhibition, hits mostly inhibitors; also: % is scaled to controls: 0 for no effect and ±100 for the full control effect; nearly all actives have a fitted effect of over 55% in size
#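 Chicken DT40 Tdp1-/- cells complemented with human TDP1, 400 cells/well, exposed to compounds plus 20 nM camptothecin for at least 48 h at 37 C; viability read as ATP content by CellTiter-Glo luminescence.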
# TGFb inhibitor: qHTS for Inhibitors of TGF-b | HepG2 CAGA-GFP TGF-b/SMAD3 reporter, GFP fluorescence, 18 h; TGF-beta stimulated, 500 pg/mL final | Potency, µM (doses to about 46.1 µM), for inactives: at the highest dose activity, negative = inhibition, actives largely listed as inhibitors | 410,000 tested, 1.2% active; also: % is scaled to controls: 0 for no effect and ±100 for the full control effect; nearly all actives have a fitted effect of over 65% in size
#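 Inhibition of TGF-beta-driven CAGA-GFP reporter expression in HEPG2 cells is measured by cellular GFP fluorescence after 18 h stimulation with 500 pg/mL recombinant TGF-beta in 1% FBS medium at 37 degrees C.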
# HepG2 viability: qHTS for Inhibitors of TGF-b: Cytotox Counterscreen; 410,000 tested, 0.76% active; Potency, µM (titrated, usually from 46.1 µM), without a hit: at the top dose activity change, negative = cytotoxicity, hits mostly cytotoxic; HepG2 CAGA-GFP viability, ATP luminescence, 18 h
#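 CellTiter-Glo luminescence gave cytotoxicity after 18 hours at 37 degrees C. The cells were HepG2 CAGA-GFP in 1% FBS DMEM, stimulated with 500 pg/mL TGF-beta after compound addition. %Activity was normalised to no-cell wells (complete cell-killing) and DMSO (no toxicity), and curves were fitted and classified.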
# HT1080NT lethal: qHTS for induction of synthetic lethality in tumor cells producing 2HG: qHTS for the HT-1080-NT fibrosarcoma cell line | Potency, µM (titrated, usually from 46.1 µM), for the others: at the top dose activity, negative = less viability, most hits filed as cytotoxic | 360,000 tested, 1.6% active | AID 686970, 2013 | HT-1080-NT fibrosarcoma viability, CellTiter-Glo ATP luminescence, 48 h;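 also: NT is the 2HG producing partner of a matched IDH1 knockdown line; 0% = DMSO-treated cells and -100% = media-only wells without cells; nearly all actives have a fitted effect of over 55% in size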
#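 A 48-hour cytotoxicity screen used HT-1080-NT cells plated 2 hours before compound delivery. ATP-based CellTiter-Glo luminescence measured viability, normalized to DMSO and no-cell controls.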
# Numbers without * were called inactive; ? = inconclusive; nt = no result given; ! = not confirmed by another sample; [ ] = remark or other dose. Calls follow the shape of the dose curve; as a rule, active = well fitted curve in the direction sought with a large enough effect; inconclusive = small, poorly fitted or top-dose-only effect, or another doubt; inactive = no such curve, though single readings can be large; an effect the other way counts as inactive or inconclusive. Potency is read from the fitted curve at half-maximal effect.
SMILES,HT1080 IDH1KD tx,DT40 TDP1 no CPT,TDP1 cell CPT,TGFb inhibitor,HepG2 viability,HT1080NT lethal
O=S(=O)(c1ccc2c(c1)C(=NO)c1cc(S(=O)(=O)N3CCCCC3)ccc1-2)N1CCCCC1,0.581µM*,2.91µM*,4.11µM*,?,1.78µM*,0.366µM*
COc1ccc(NC(=O)c2cc(S(=O)(=O)NCCC3=CCCCC3)ccc2F)cc1,nt,23.1µM*,25.9µM*,?,-37.5%,nt
Cc1cccn2c(=O)c3cc(C(=O)NCC4CCCO4)c(=N)n(C4CCCC4)c3nc12 (centres undefined),4.5%,?,0.5%,0.0%,-5.0%,3.0%
Cc1ccc2c(c1)nnn2C1CCN(C(=O)c2ccccc2F)CC1,-0.5%,-22.7%,-4.4%,1.0%,-7.7%,7.0%
CCOC(=O)c1ccc2nc(CCC(=O)N[C@H](C(=O)OC)C(C)C)c(=O)n(CC)c2c1,-4.4%,5.7%,1.2%,-12.1%,-10.8%,-14.1%
CC(C)CCn1c(=O)c2sccc2n2c(CCCC(=O)Nc3ccc(C(C)C)cc3)nnc12,nt,14.6µM*,?,-12.5%,-6.8%,nt
O=C(Nc1ccc(Oc2cccnc2)cc1)C1CCN(Cc2ccccc2F)CC1,-1.4%,?,?,-14.0%,-34.0%,1.6%
CC1CC(C)CN(C(=O)/C=C/c2ccc(S(=O)(=O)N3CCOCC3)cc2)C1 (centres undefined),-0.8%,?,?,5.0%,9.8%,19.0%
CCc1nc2c(OCC(=O)c3ccc(F)cc3)cccn2c1N(C)C(=O)COc1ccccc1,1.9%,20.6µM*,?,2.6%,-14.8%,-18.6%
CCOc1ccc(NC(=O)Cn2c(=O)n(Cc3ccc(C(=O)NCc4ccc(C)cc4)cc3)c(=O)c3ccccc32)cc1,nt,14.6µM*,16.4µM*,3.4%,7.3%,nt
COc1ccccc1-c1nnc(Nc2nc3c(OC)cccc3s2)o1,0.461µM*,0.731µM*,0.92µM*,?,-24.2%,0.92µM*
CC1(C2CC2)NC(=O)N(CC(=O)NCc2ccc(Cl)cc2Cl)C1=O (centres undefined),-2.8%,16.3%,-2.8%,-7.0%,1.3%,-4.9%[9.24 µM]
Cc1ccc2oc(-c3ccccc3)c(C(=O)O)c(=O)c2c1,?,23.1µM*,?,-8.2%,-19.4%,-19.1%
CCOC(=O)C1=CN(CC)S(=O)(=O)NC1c1ccc(C(F)(F)F)cc1 (centres undefined),-3.7%,-15.5%,-18.7%,-14.3%,-25.6%,-2.8%
OC1(c2ccc(OC(F)F)cc2)CSC(=Nc2cccnc2)N1C1CC1 (centres undefined),?,16.4µM*,20.6µM*,-26.1%,-23.8%,-11.9%
N[C@@H](Cc1cc(I)c(Oc2ccc(O)cc2)c(I)c1)C(=O)O,nt,?,0.8%,nt,nt,nt
COc1ccc(CCNC(=O)c2ccc(CSc3ccccc3)o2)cc1,-2.4%,-14.7%,-9.4%,-2.5%,-37.9%,-6.7%
N#Cc1nc(Cc2cccc3ccccc23)oc1N1CCN(c2ccccc2)CC1,15.7%,?,?,8.9%,-31.3%,12.4%
CCc1ccc(NC(=O)CC2C(=O)N(c3cccc(OC)c3)C(=O)N2Cc2ccc(F)cc2)cc1 (centres undefined),nt,18.4µM*,23.1µM*,?,-24.9%,nt
c1ccc(-c2nnc3oc(-c4cccs4)nn23)cc1,-1.9%,11.6µM*,23.1µM*,?,-45.1%,6.8%
C[C@H](CO)N1C[C@H](C)[C@@H](CN(C)Cc2ccc(Cl)c(Cl)c2)Oc2ccc(NC(=O)Cn3cnnn3)cc2C1=O,8.2%,-1.6%,?,19.6%,-1.5%,1.1%
Cc1cc(C)nc(NNS(=O)(=O)c2ccc(F)c(Cl)c2)n1,-3.9%,?,23.1µM*,?,-116.1%,-13.1%
Cc1ccc(C(=O)NCC(C)NC(=O)c2ccc(C)c([N+](=O)[O-])c2)cc1[N+](=O)[O-] (centres undefined),-3.7%,14.6µM*,?,-30.4%,29.9%,2.9%
COc1ccc(-n2c(=O)c3sc4ccccc4c3n(CC(=O)Nc3ccccc3F)c2=O)cc1,nt,-2.4%,-5.0%,-12.5%,-2.6%,nt
COc1ccc(C2=CSC3=NNC4(CCCCC4)NN23)cc1,-1.6%,-13.4%,-2.1%,-9.4%,-20.8%,-2.9%
SMILES,HT1080 IDH1KD tx,DT40 TDP1 no CPT,TDP1 cell CPT,TGFb inhibitor,HepG2 viability,HT1080NT lethal
O=C(NCC(c1ccco1)N1CCc2ccccc2C1)C(=O)Nc1ccc(F)cc1F (centres undefined),-13.5%,20.6µM*,18.4µM*,?,1.3%,-3.1%
Cc1ccc(CNC(=O)c2ccc(Cn3c(=O)c4ccccc4n(CC(=O)Nc4ccc(C)cc4C)c3=O)cc2)cc1,nt,?,16.4µM*,12.0%,5.0%,nt
Cc1ccc(Cn2cc3c(n2)-c2c(oc(C(=O)Nc4ccc(F)cc4F)c2C)CC3)cc1,nt,?,?,0.0%,-0.8%,nt
O=C1NC(=O)C2(CCCC2)N1,9.0%,2.8%,30.5%,14.2%,-0.9%,4.7%
C#CC[N+](C)(C)C(C#Cc1ccccc1)CC=C (centres undefined),?,18.4µM*,11.6µM*,-0.5%,-51.8%,-16.7%
CCN1C(=O)[C@H]2[C@@H](c3ccc(-c4ccccc4)c(OC)c3)N[C@@](Cc3ccccc3)(C(=O)OC)[C@H]2C1=O,-7.6%,-12.4%,8.9%,2.8%,29.6%,-3.7%
COc1ccc(-c2cc3c(=O)n(CC(=O)Nc4cc(C)ccc4C)ccn3n2)cc1,nt,-5.8%,0.4%,-4.9%,-1.2%,nt
Cc1c(C(=O)N2CCCC2)oc2c1-c1nn(CC(=O)NC(C)c3ccccc3)cc1CC2 (centres undefined),nt,23.1µM*,?,?,-6.7%,nt
CCN(C(=O)Cc1ccc(Br)cc1)C1CCCCC1,-1.3%,?,20.6µM*,17.4%,7.8%,-1.3%
COc1cc(CCC(=O)Nc2ccc(Cl)c(C(F)(F)F)c2)cc(OC)c1OC,2.3%,8.2µM*,18.4µM*,?,-31.0%,4.7%
